Measurements as given in PubChem BioAssay (Tox21).
Results filed as inconclusive are left out. Active and inactive are the calls of the source. Unless noted, calls follow the shape of the dose curve; as a rule, active = well fitted curve in the direction sought with a large enough effect in the repeat runs; inconclusive = weak or mixed curves; inactive = no such curve, though single readings can be large; an effect the other way counts as inactive or inconclusive.

How the values were obtained:
[1] = qHTS assay to identify aromatase inhibitors - cell viability counter screen (AID 743084);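 also: cells stimulated with testosterone during compound exposure; nearly all actives have a fitted effect of over 55% in size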
[2] = qHTS assay to identify small molecule that activate the aryl hydrocarbon receptor (AhR) signaling pathway - cell viability counter screen (AID 743086);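 also: HepG2 liver cells carrying the AhR DRE luciferase reporter; series mostly up to about 70 µM; nearly all actives have a fitted effect of over 45% in size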
Summary of the method: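 HepG2-AhR-luc (HG2L7.5c1) cells, 4000/well, treated 24 h at 37 C with compound; viability measured as CellTiter-Fluor fluorescence after 30 min in the same wells as the luciferase read.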

[3] = target: Peroxisome proliferator-activated receptor gamma (Homo sapiens) (UniProt P37231); experiment: qHTS assay to identify small molecule agonists of the peroxisome proliferator-activated receptor gamma (PPARg) signaling pathway (AID 743094; active = well fitted activation curve with a large enough effect in the signal ratio in the repeat runs, not every such curve was filed as active; the % refers to the signal ratio)
Summary of the method: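 Following 5 h plating at 37C, PPARg-bla HEK293H cells receive compound or DMSO for 17 h; fluorescence intensity is recorded after LiveBLAzer B/G loading for 1 h at room temperature.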

[4] = target: Peroxisome proliferator-activated receptor gamma (Homo sapiens) (UniProt P37231); experiment: qHTS assay to identify small molecule antagonists of the peroxisome proliferator-activated receptor gamma (PPARg) signaling pathway (AID 743191; calls by dose curve; also: series mostly up to about 63 µM; nearly all actives have a fitted effect of over 30% in size)
Summary of the method: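 GeneBLAzer PPARg UAS-bla HEK293H cells, 5 h post-plating, exposed to compounds 17 h at 37C. LiveBLAzer B/G FRET substrate added for 1 h at room temperature; beta-lactamase reporter read by fluorescence intensity.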

[5] = qHTS assay to identify small molecule antagonists of the peroxisome proliferator-activated receptor gamma (PPARg) signaling pathway - cell viability counter screen (AID 743194); also: nearly all actives have a fitted effect of over 55% in size
Summary of the method: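 Cytotoxicity counter screen in PPARg-bla HEK293H cells, same wells as reporter assay. Compounds plus 50 nM rosiglitazone (final) for 17 h at 37 C, then viability read by CellTiter-Glo luminescence.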

[6] = qHTS assay for small molecule agonists of the antioxidant response element (ARE) signaling pathway (AID 743202; active = well fitted activation curve with a large enough effect in the signal ratio in the repeat runs, not every such curve was filed as active; the % refers to the signal ratio; also: potency is read from the fitted curve at half-maximal effect)
Summary of the method: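 ARE-bla HepG2 cells (beta-lactamase reporter under the antioxidant response element), plated 5 hours, then exposed to compounds 16 hours at 37 C. LiveBLAzer B/G FRET substrate added for 2 hours at room temperature; fluorescence intensity read.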

[7] = qHTS assay for small molecule activators of the heat shock response signaling pathway - cell viability counter screen (AID 743209); also: nearly all actives have a fitted effect of over 50% in size
Summary of the method: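 Counter screen for cytotoxicity in HeLa HSE-bla reporter cells. Treatment was 5 h at 37 C; viability was detected by luminescent ATP assay (CellTiter-Glo) in the same wells as the beta-lactamase read.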

[8] = qHTS assay for small molecule activators of the heat shock response signaling pathway (AID 743210; active = well fitted activation curve with a large enough effect in the signal ratio in the repeat runs, with a control signal flat, not every such curve was filed as active; the % refers to the signal ratio; also: series mostly up to about 63 µM)
Summary of the method: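 HSE-bla HeLa cells (beta-lactamase reporter under heat shock response elements), plated overnight, then exposed to compounds 5 h at 37 C; LiveBLAzer B/G FRET substrate added, 2.5 h at room temperature, fluorescence intensity read.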

[9] = qHTS assay to identify small molecule agonists of the peroxisome proliferator-activated receptor delta (PPARd) signaling pathway - cell viability counter screen (AID 743211); also: nearly all actives have a fitted effect of over 55% in size
Summary of the method: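 Viability of GeneBLAzer PPARd UAS-bla HEK293H cells was assessed after 17 h compound incubation at 37C, using CellTiter-Glo reagent added after the reporter read and luminescence recorded 30 min later.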

[10] = target: Peroxisome proliferator-activated receptor delta (Homo sapiens) (UniProt Q03181); experiment: qHTS assay to identify small molecule agonists of the peroxisome proliferator-activated receptor delta (PPARd) signaling pathway (AID 743212; calls by dose curve)
Summary of the method: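 GeneBLAzer UAS-bla HEK293H cells carrying a PPARδ construct were exposed to compounds at 37 °C. Beta-lactamase activity was read by FRET fluorescence after 2 h at room temperature with LiveBLAzer B/G substrate.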

[11] = qHTS assay to identify small molecule antagonists of the peroxisome proliferator-activated receptor delta (PPARd) signaling pathway - cell viability counter screen (AID 743213); also: nearly all actives have a fitted effect of over 50% in size
Summary of the method: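 Cytotoxicity counter screen: CellTiter-Glo luminescence read 30 min after addition, in the same wells as the reporter assay. There, PPARd UAS-bla HEK293H cells (3000/well) were treated 17 h at 37 C with compound and 300 nM L165041.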

[12] = target: Peroxisome proliferator-activated receptor delta (Homo sapiens) (UniProt Q03181); experiment: qHTS assay to identify small molecule antagonists of the peroxisome proliferator-activated receptor delta (PPARd) signaling pathway (AID 743215; active = well fitted inhibition curve with a large enough effect in the signal ratio in the repeat runs, not every such curve was filed as active; the % refers to the signal ratio;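 also: cells stimulated with agonist L165041 at 300 nM final during compound exposure; series mostly up to about 62 µM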)
Summary of the method: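 With L165041 present at 300 nM final, compounds were incubated 17 h at 37 C on PPARd UAS-bla HEK293H cells. A FRET-based beta-lactamase substrate was then applied for 2 h at room temperature and fluorescence intensity recorded.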

[13] = target: Bile acid receptor (Homo sapiens) (UniProt Q96RI1); experiment: qHTS assay to identify small molecule antagonists of the farnesoid-X-receptor (FXR) signaling pathway (AID 743217; active = well fitted inhibition curve with a large enough effect in the signal ratio in the repeat runs, not every such curve was filed as active; the % refers to the signal ratio)
Summary of the method: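 In this cell-based antagonist screen, inhibition of CDCA-driven (50 uM final) UAS-beta-lactamase expression in HEK 293T cells was measured by FRET fluorescence following 16 h compound exposure at 37 °C.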

[14] = qHTS assay to identify small molecule agonists of the farnesoid-X-receptor (FXR) signaling pathway - cell viability counter screen (AID 743218); also: nearly all actives have a fitted effect of over 45% in size
Summary of the method: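 After 16 h at 37 C with test compounds, FXR-bla HEK 293T cells were given LiveBLAzer B/G substrate for 2 h at RT and then CellTiter-Glo; luminescence was taken after 30 min.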

[15] = target: Bile acid receptor (Homo sapiens) (UniProt Q96RI1); experiment: qHTS assay to identify small molecule agonists of the farnesoid-X-receptor (FXR) signaling pathway (AID 743220; active = well fitted activation curve with a large enough effect in the signal ratio in the repeat runs, not every such curve was filed as active; the % refers to the signal ratio)
Summary of the method: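 Beta-lactamase reporter under UAS control in GeneBLAzer FXR HEK 293T cells (5000/well) measured with LiveBLAzer FRET substrate after 2 h at room temperature. Compound exposure lasted 16 h at 37C.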

[16] = qHTS assay to identify small molecule antagonists of the farnesoid-X-receptor (FXR) signaling pathway - cell viability counter screen (AID 743221; active = well fitted cell-killing curve with a large enough effect in the repeat runs, not every such curve was filed as active; also: nearly all actives have a fitted effect of over 50% in size)
Summary of the method: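 Quantitative HTS of the Tox21 10K library run in parallel with the beta-lactamase reporter read. HEK 293T cells carrying a UAS-driven bla reporter got compound and 50 uM CDCA (final) for 16 h; ATP-based luminescence followed.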

[17] = target: Vitamin D3 receptor (Homo sapiens) (UniProt P11473); experiment: qHTS assay to identify small molecule agonists of the vitamin D receptor (VDR) signaling pathway (AID 743222; calls by dose curve)
Summary of the method: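 VDR-bla cells were seeded, left 4 h, treated with compounds in DMSO for 16 h, incubated 2 h at RT with B/G FRET substrate, and read for fluorescence.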

[18] = target: Vitamin D3 receptor (Homo sapiens) (UniProt P11473); experiment: qHTS assay to identify small molecule antagonists of the vitamin D receptor (VDR) signaling pathway (AID 743223; active = well fitted inhibition curve with a large enough effect in the signal ratio in the repeat runs, not every such curve was filed as active; the % refers to the signal ratio)
Summary of the method: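 Fluorescence from LiveBLAzer B/G FRET substrate, read after 2 h at room temperature, reflects beta-lactamase reporter activity in VDR-bla cells treated 16 h at 37C with compounds and agonist 1alpha,25-dihydroxyvitamin D3 (3 nM final).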

[19] = qHTS assay for small molecule agonists of the antioxidant response element (ARE) signaling pathway - cell viability counter screen (AID 743203; calls by dose curve; also: nearly all actives have a fitted effect of over 55% in size)
Summary of the method: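 Compounds in DMSO were pinned onto ARE-bla HepG2 cells plated 5 hrs earlier at 2,000 cells/well. Sixteen hours later at 37C/5% CO2, CellTiter-Glo was added and luminescence measured after 30 min at room temperature.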

[20] = target: Aryl hydrocarbon receptor (Homo sapiens) (UniProt P35869); experiment: qHTS assay to identify small molecule that activate the aryl hydrocarbon receptor (AhR) signaling pathway (AID 743085);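 also: HG2L7.5c1 human HepG2 liver cells with stably integrated DRE-driven firefly reporter; series mostly up to about 70 µM; nearly all actives have a fitted effect of over 15% in size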
Summary of the method: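 Steps: seed HepG2-AhR-luc cells; allow 5 h at 37C; pin-transfer test compound or vehicle; incubate 24 h at 37C; add viability dye (30 min, 37C) and read fluorescence; add luciferase substrate (30 min, RT) and read luminescence.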
% is scaled to controls: 0 for no effect and ±100 for the full control effect.

Aryl hydrocarbon receptor (Homo sapiens), sequence (P35869 whole entry, looked up): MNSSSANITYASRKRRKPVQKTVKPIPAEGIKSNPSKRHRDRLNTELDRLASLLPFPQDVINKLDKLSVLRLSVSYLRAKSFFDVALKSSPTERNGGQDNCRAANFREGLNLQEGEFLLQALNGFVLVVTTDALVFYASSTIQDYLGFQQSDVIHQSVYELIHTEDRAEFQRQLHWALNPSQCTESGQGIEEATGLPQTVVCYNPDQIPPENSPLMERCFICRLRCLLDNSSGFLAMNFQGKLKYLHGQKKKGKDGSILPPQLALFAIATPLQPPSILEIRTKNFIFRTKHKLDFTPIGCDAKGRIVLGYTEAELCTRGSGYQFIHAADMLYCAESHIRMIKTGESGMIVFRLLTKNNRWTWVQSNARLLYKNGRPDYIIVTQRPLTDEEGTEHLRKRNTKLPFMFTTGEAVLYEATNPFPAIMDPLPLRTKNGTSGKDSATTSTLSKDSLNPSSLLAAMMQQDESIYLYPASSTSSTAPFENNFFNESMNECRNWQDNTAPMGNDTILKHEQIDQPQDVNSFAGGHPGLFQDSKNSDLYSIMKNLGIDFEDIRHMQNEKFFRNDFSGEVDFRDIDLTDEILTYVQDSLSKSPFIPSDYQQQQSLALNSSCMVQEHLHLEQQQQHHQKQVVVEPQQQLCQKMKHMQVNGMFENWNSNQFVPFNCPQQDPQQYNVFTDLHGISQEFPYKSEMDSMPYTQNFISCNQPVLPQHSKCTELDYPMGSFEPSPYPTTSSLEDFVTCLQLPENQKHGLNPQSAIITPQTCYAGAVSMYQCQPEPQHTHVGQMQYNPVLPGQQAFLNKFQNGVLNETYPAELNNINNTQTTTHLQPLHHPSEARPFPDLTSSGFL
Peroxisome proliferator-activated receptor delta (Homo sapiens), sequence (Q03181 whole entry, looked up): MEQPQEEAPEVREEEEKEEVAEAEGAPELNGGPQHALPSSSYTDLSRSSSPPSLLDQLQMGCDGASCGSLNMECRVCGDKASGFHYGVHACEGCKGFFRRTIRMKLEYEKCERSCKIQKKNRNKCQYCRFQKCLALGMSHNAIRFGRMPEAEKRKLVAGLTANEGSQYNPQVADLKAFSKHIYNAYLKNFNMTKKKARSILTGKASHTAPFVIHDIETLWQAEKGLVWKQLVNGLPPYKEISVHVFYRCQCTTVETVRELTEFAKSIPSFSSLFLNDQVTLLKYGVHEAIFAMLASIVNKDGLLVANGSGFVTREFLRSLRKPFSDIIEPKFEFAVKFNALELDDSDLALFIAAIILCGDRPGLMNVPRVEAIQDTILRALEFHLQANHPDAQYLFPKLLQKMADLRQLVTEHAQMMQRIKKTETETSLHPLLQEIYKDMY
Peroxisome proliferator-activated receptor gamma (Homo sapiens), sequence (P37231 whole entry, looked up): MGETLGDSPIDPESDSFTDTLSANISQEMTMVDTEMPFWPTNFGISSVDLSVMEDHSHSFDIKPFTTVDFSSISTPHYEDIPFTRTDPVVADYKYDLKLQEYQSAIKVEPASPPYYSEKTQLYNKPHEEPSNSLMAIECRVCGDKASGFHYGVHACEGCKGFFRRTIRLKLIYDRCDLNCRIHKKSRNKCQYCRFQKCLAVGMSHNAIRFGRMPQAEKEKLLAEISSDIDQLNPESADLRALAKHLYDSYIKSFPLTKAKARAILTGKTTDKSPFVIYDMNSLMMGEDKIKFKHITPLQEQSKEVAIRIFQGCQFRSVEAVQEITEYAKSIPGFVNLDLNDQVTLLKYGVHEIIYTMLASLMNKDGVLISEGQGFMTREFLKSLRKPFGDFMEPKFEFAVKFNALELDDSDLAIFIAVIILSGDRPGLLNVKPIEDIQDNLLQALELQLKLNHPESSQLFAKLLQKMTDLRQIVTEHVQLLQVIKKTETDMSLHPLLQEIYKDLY
Bile acid receptor (Homo sapiens), sequence (Q96RI1 whole entry, looked up): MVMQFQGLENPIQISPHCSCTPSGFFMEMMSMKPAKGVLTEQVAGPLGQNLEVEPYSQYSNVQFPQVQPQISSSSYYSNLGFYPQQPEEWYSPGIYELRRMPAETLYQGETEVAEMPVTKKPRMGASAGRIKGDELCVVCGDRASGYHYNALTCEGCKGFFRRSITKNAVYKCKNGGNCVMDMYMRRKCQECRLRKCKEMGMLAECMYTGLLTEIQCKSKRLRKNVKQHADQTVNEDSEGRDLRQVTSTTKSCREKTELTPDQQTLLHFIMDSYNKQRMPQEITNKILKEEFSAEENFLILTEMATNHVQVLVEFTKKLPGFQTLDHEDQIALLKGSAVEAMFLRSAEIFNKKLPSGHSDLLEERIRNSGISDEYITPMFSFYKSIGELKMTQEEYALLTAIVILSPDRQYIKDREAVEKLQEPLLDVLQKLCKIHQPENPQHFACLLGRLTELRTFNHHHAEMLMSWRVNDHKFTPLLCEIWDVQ
Vitamin D3 receptor (Homo sapiens), sequence (P11473 whole entry, looked up): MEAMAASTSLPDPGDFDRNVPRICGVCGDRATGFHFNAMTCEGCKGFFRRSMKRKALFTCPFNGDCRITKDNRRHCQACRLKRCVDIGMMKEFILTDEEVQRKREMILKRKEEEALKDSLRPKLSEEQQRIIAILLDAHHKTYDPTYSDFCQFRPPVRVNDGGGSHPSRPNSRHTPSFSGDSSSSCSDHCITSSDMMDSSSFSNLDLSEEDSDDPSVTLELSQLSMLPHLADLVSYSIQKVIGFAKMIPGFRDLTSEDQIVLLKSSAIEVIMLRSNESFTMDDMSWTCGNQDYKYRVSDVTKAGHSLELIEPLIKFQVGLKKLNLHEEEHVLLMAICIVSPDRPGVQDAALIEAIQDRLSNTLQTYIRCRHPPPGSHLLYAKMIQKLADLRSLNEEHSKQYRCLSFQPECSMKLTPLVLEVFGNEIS

Nc1nnc(-c2cccc(Cl)c2Cl)c(N)n1
inactive: Potency [1] | Potency [2] | outcome [3] | Potency [4] | outcome [5] | Potency [6] | outcome [7] | outcome [8] | outcome [9] | outcome [10] | outcome [11] | outcome [12] | Potency [13] | Potency [14] | Potency [15] | outcome [16] | outcome [17] | outcome [18]

COc1ccc(C2CNC(=O)C2)cc1OC1CCCC1 (centres undefined)
inactive: Potency [1] | Potency [2] | outcome [3] | Potency [4] | outcome [5] | Potency [6] | outcome [19] | outcome [7] | outcome [8] | outcome [9] | outcome [11] | outcome [12] | Potency [14] | outcome [16] | outcome [17] | outcome [18]

Cc1ccc2c(c1)OCC(=O)CO2
inactive: Potency [1] | Potency [2] | outcome [3] | Potency [4] | outcome [5] | Potency [6] | outcome [19] | outcome [7] | outcome [8] | outcome [10] | outcome [11] | outcome [12] | Potency [14] | Potency [15] | outcome [16] | outcome [17]

O=C1c2cccc3c2[C@H](CCC3)CN1[C@@H]1CN2CCC1CC2
inactive: Potency [1] | Potency [20] | outcome [3] | Potency [6] | outcome [7] | outcome [8] | outcome [9] | outcome [10] | outcome [11] | outcome [12] | Potency [14] | outcome [17] | outcome [18]

c1ccc2c(c1)ccc1c3ccccc3ccc21
active: Potency [6] 24.8 µM
inactive: Potency [1] | Potency [2] | outcome [3] | Potency [4] | outcome [5] | outcome [7] | outcome [8] | outcome [10] | outcome [11] | outcome [12] | Potency [14] | Potency [15] | outcome [16] | outcome [17] | outcome [18]

C[C@@H](O)[C@H]1C(=O)N2C(C(=O)O)=C(SCCN=CN)C[C@H]12
inactive: Potency [1] | Potency [2] | outcome [3] | Potency [4] | outcome [5] | Potency [6] | outcome [19] | outcome [8] | outcome [9] | outcome [10] | outcome [11] | outcome [12] | Potency [13] | Potency [14] | Potency [15] | outcome [16]

CC(COC(C)(C)C)OCCCO (centres undefined)
inactive: Potency [1] | Potency [2] | outcome [3] | Potency [4] | outcome [5] | Potency [6] | outcome [19] | outcome [7] | outcome [8] | outcome [9] | Potency [14] | Potency [15] | outcome [16] | outcome [17] | outcome [18]

O=C(NCCN1CCOCC1)c1ccc(Cl)cc1
inactive: Potency [1] | Potency [2] | outcome [3] | Potency [4] | outcome [5] | Potency [6] | outcome [19] | outcome [7] | outcome [8] | outcome [9] | outcome [10] | outcome [11] | outcome [12] | outcome [16] | outcome [17] | outcome [18]

COc1ccc(S(=O)(=O)N2c3ccc(Cl)cc3[C@@](O)(c3ccccc3Cl)[C@H]2C(=O)N2CCC[C@@H]2C(N)=O)cc1OC
inactive: Potency [1] | Potency [20] | Potency [2] | Potency [4] | Potency [6] | outcome [19] | outcome [7] | outcome [8] | outcome [11] | outcome [12] | Potency [14] | outcome [16] | outcome [17] | outcome [18]

CCNC(=O)C1CC(C)CCC1C(C)C (centres undefined)
inactive: Potency [1] | Potency [2] | outcome [3] | Potency [4] | outcome [5] | outcome [19] | outcome [7] | outcome [8] | outcome [9] | outcome [10] | outcome [11] | outcome [12] | Potency [14] | outcome [16] | outcome [17] | outcome [18]

Cc1ccc(C=O)cc1C
inactive: Potency [1] | Potency [2] | outcome [3] | Potency [4] | outcome [5] | Potency [6] | outcome [19] | outcome [7] | outcome [8] | outcome [9] | Potency [14] | Potency [15] | outcome [16] | outcome [17] | outcome [18]

OCCC(F)(F)C(F)(F)C(F)(F)C(F)(F)C(F)(F)C(F)(F)C(F)(F)C(F)(F)F
inactive: Potency [1] | Potency [20] | Potency [2] | Potency [6] | outcome [19] | outcome [7] | outcome [8] | outcome [9] | outcome [10] | outcome [11] | Potency [14] | outcome [16] | outcome [17] | outcome [18]

NC(CO)C(=O)NNCc1ccc(O)c(O)c1O (centres undefined)
inactive: Potency [1] | Potency [2] | outcome [3] | Potency [4] | outcome [5] | outcome [19] | outcome [7] | outcome [8] | outcome [9] | outcome [10] | outcome [11] | outcome [12] | Potency [13] | Potency [14] | Potency [15] | outcome [16] | outcome [17] | outcome [18]

CCOC(=O)CC(=O)c1ccccc1
inactive: Potency [1] | Potency [2] | outcome [3] | Potency [4] | outcome [5] | Potency [6] | outcome [19] | outcome [7] | outcome [8] | outcome [9] | outcome [11] | outcome [12] | Potency [14] | outcome [16] | outcome [17] | outcome [18]

C[Si](C)=O
inactive: activity change, negative = cytotoxicity [1] -1.09% [at 8.47 µM] | viability change, negative = cytotoxic [2] -0.537% [at 8.47 µM] | activation [3] -3.83% [at 7.08 µM] | ratio activity, negative = inhibition [4] 8.93% [at 5.95 µM] | activity change, negative = cytotoxicity [5] 17.1% [at 5.95 µM] | activation [6] -4.69% [at 8.36 µM] | viability change, negative = cytotoxic [19] -8.17% [at 8.36 µM] | activity change, negative = cytotoxicity [7] 6.74% [at 5.95 µM] | activation [8] -1.34% [at 5.95 µM] | activity change, negative = cytotoxicity [9] 1.6% [at 5.95 µM] | activation [10] 0.307% [at 5.95 µM] | ratio activity, negative = inhibition [12] 22.7% [at 6.26 µM] | activity change, negative = inhibition [13] 6.53% [at 5.95 µM] | viability change, negative = cytotoxic [14] 5.27% [at 5.95 µM] | activation [15] 2.56% [at 5.95 µM]

CCCCCCN
inactive: Potency [1] | Potency [20] | Potency [2] | outcome [5] | Potency [6] | outcome [19] | outcome [7] | outcome [9] | outcome [10] | outcome [11] | outcome [12] | Potency [14] | outcome [16] | outcome [17] | outcome [18]
